The list is not random: actives were taken first. Their share in the collection is about 9.2%.
FLuc modulator: qHTS profiling assay for firefly luciferase inhibitor/activator using purifed enzyme and Km concentrations of substrates (counterscreen for miR-21 project); Luciferin 4-monooxygenase (Photinus pyralis), P08659; purified FLuc, Km substrates, luminescence inhibition; Potency, µM (titrated, usually from 57.5 µM), without a hit: top-dose activity change, negative = inhibition, usual class: inhibitors; 360,000 compounds, 6.9% hits;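 also: plate controls were vehicle for no effect and reference inhibitor for full effect; nearly all actives have a fitted effect of over 55% in size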
Target sequence (P08659 whole entry, looked up): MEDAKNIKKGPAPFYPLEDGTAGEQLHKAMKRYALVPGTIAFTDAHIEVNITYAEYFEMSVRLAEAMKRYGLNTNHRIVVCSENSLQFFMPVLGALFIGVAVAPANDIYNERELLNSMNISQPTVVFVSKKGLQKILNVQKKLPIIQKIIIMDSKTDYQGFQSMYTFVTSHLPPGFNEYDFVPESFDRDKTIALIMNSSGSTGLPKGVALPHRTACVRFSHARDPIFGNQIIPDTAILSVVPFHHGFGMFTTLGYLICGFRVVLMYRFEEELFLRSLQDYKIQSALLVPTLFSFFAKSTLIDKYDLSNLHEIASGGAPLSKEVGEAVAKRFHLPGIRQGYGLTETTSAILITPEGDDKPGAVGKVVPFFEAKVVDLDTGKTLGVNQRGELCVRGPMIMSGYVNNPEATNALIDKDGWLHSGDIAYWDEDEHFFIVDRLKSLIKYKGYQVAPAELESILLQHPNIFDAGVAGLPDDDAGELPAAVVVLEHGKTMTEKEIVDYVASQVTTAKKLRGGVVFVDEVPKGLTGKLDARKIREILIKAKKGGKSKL
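Biochemical qHTS of compounds, final roughly 60 µM downward over six points, against 10 nM purified firefly luciferase using Km concentrations of substrates (10 uM D-luciferin, 10 uM ATP) in Tris acetate pH 7.5 buffer; luminescence output.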
Rab9 prom act: qHTS Assay for Rab9 Promoter Activators; Huh7 Rab9 promoter-luciferase reporter, luminescence, 24 h; Potency, µM (top dose mostly 9.22 µM), inactives show top-dose activation, negative = inhibition, actives largely listed as activators; 320,000 compounds, 2.8% hits; AID 485297, 2010; also: % of control where 0% means no effect; nearly all actives have a fitted effect of over 60% in size
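Using Huh7 cells stably transfected with Rab9 promoter–luciferase, compounds were incubated 24 h at 37 °C, 5% CO2; luciferase luminescence was read 10 min after reagent addition.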
ELG1 genotoxic: qHTS screen for small molecules that induce genotoxicity in human embryonic kidney (HEK293T) cells expressing luciferase-tagged ELG1 | 330,000 compounds, 1.3% hits | Potency, µM (top dose mostly 46 µM), inactives show at the highest dose activity change, positive = activation, hits mostly activators | HEK293T ELG1-luciferase reporter, luminescence, 16 h; also: % of control where 0% means no effect; nearly all actives have a fitted effect of over 60% in size
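Luminescence read-out: rising ELG1-luciferase signal, reflecting elevated ELG1 protein under genetic stress, flags genotoxic compounds. Cells were treated for 16 hr at 37 °C before ONE-Glo detection.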
SMN2 splice up: qHTS Assay for Enhancers of SMN2 Splice Variant Expression. HEK293 SMN2-luciferase splicing reporter, luminescence, 30-36 h. Potency, µM (top dose mostly 46.1 µM), without a hit: at the highest dose activity change, positive = activation, most hits filed as activators. 210,000 compounds, 2.8% hits; also: % of control where 0% means no effect; nearly all actives have a fitted effect of over 55% in size
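HEK293 cells carry an SMN2 […]–luciferase reporter in which exon 7 inclusion puts luciferase in frame. Cells were plated 10-12 h before compound addition, then incubated 30-36 h at 37C. ONE-Glo luminescence was read; sodium butyrate at 4.5 mM final served as control.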
NPC1 prom act: qHTS Assay for NPC1 Promoter Activators | AID 485313, 2010 | Potency, µM (top dose mostly 9.22 µM), for inactives: at the highest dose activation, usual class: activators | Huh7 NPC1 promoter luciferase reporter, 24 h | 320,000 compounds, 2.4% hits; also: % of control where 0% means no effect; nearly all actives have a fitted effect of over 60% in size
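Readout is luciferase luminescence, reflecting NPC1 promoter activation in stably transfected Huh7 cells after 24 h compound exposure at 37 °C in reduced-serum medium with 10% FBS.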
ELG1 repair inh: qHTS screen for small molecules that inhibit ELG1-dependent DNA repair in human embryonic kidney (HEK293T) cells expressing luciferase-tagged ELG1. HEK293T ELG1-luciferase reporter, luminescence, 16 h; DNA damage induced by 5-fluorouridine. Potency, µM (titrated, usually from 46.1 µM), for inactives: at the highest dose activity change, negative = inhibition, hits mostly inhibitors. 330,000 compounds, 2.3% hits. AID 504467, 2011; also: % is scaled to controls: 0 for no effect and ±100 for the full control effect; nearly all actives have a fitted effect of over 55% in size
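Cells (2,000 per well) received 5-fluorouridine plus test compound or DMSO and were incubated 16 hr at 37 °C, 5% CO2. Luciferase activity was read by luminescence 30 min after ONE-Glo addition; signal suppression marked inhibition of damage-induced ELG1 function.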
The depositor's hits bear a star; ? = inconclusive; . = no result given; [ ] = dose if it differs, or a comment. Calls follow the shape of the dose curve; as a rule, active = well fitted curve in the direction sought with a large enough effect; inconclusive = small, poorly fitted or top-dose-only effect, or another doubt; inactive = no such curve, though single readings can be large; an effect the other way counts as inactive or inconclusive. Potency is read from the fitted curve at half-maximal effect.

SMILES	FLuc modulator	Rab9 prom act	ELG1 genotoxic	SMN2 splice up	NPC1 prom act	ELG1 repair inh
Cc1ccc(NC(=O)c2ccsc2)cc1NS(C)(=O)=O	-3%	-3%	2%	.	-5%	13%
Cc1cccc(C(=O)Oc2ccc3ccc(O)cc3c2)c1	24µM*	0%	1%	.	8%	-25%
O=C(NCCN1CCOCC1)c1cccn2c(=O)c3c4c(sc3nc12)CCCC4	-17%	2%	-3%	.	-2%	1%
COC(=O)c1c(-c2ccc(Br)cc2)csc1NC(=O)Cc1ccc(OC)c(OC)c1	0%	-19%	-13%	-74%	-2%	18µM*
CCC(=O)Nc1cccc(-n2nnnc2SCC(=O)c2ccc(C)c(C)c2)c1	15µM*	17%	12%	-10%	17%	-31%
CCOC(=O)C1=C(C)NC(C)=C(C(=O)OCC)C1c1ccc(O)cc1	3%	12%	14%	13µM*	0%	2%
COCCCn1cnnc1SCc1nc2sc(C(C)=O)c(C)c2c(=O)[nH]1	-3%	-1%	1%	.	2%	-5%
Cc1ccc(C(=O)NCCCc2ccccc2)c(Cl)c1	8.5µM*	2.2µM*	?	.	2.5µM*	?
O=C(NNc1nc2ccccc2o1)c1ccccc1	2.7µM*	0.79µM*	16%	.	?	?
COCC(=O)N1CCC[C@@]2(CCN(Cc3cc(C(F)(F)F)cc(C(F)(F)F)c3)C2)C1	.	.	.	-9%	.	.
CC(C)Oc1ccccc1C1CC(=O)Nc2cc3c(cc21)OCCO3 (stereo not given)	0%	-20%	-3%	-48%	-15%	?
O=C(CSc1nnc(NC(=O)c2ccccc2[N+](=O)[O-])s1)NCC1CCCO1 (stereo not given)	17µM*	4%	2%	.	6%	?
COCCN(CCOC)C(=O)c1ccc(CSc2nc3ccccc3s2)cc1	17µM*	17%	12%	.	27%	?
Cc1ccc(C)c2sc(NC(=O)c3ccc(S(=O)(=O)N4CCC(C)CC4)cc3)nc12	-16%	.	.	.	.	.
Cc1ccccc1OCCC(=O)OCC(=O)NC1CCS(=O)(=O)C1 (stereo not given)	1%	-6%	8%	.	-3%	12%
Cc1cc2nc(-c3ccc(=O)[nH]c3)n(Cc3ccccc3)c2cc1C	15µM*	11%	?	.	-4%	?
Cc1ccc(NC(=O)C2Cc3ccccc3C(=O)O2)cc1 (stereo not given)	?	?	?	89%	?	?
COc1cnc(-c2ccccn2)nc1N(C)c1ccccc1	11µM*	1%[1.84 µM]	21%	.	0%	?
O=C(c1ccc(S(=O)(=O)Nc2ccccc2F)cc1)N1CCCC1	-1%	-1%	0%	.	-2%	23%
COCCOc1cc(Nc2nnc(C(F)(F)F)s2)c(Cl)cc1Cl	?	2%	-6%	-49%	1%	6.5µM*
CCCN(CCC)C(=O)Cn1c(=O)n(-c2ccc(OC)cc2)c(=O)c2ccc(C(=O)NCc3ccc(C)cc3)cc21	-2%	.	.	2%	.	.
O=C(/C=C/c1ccc([N+](=O)[O-])cc1)NCc1ccccn1	-1%	-4%	1%	-11%	-2%	-2%
CCOc1ccc(N2CC(C(=O)NC3CCCCCC3)CC2=O)cc1 (stereo not given)	-1%	0%	2%	.	-2%	-1%
COc1ccc([C@]23Cc4cc(C#N)ccc4C(O2)C2=C(CC4(CCCCC4)OC2=O)O3)cc1	-2%[11.5 µM]	-7%[1.84 µM]	.	.	-7%[1.84 µM]	.
Cc1ccc(-n2c(CCC(=O)O)ccc2-c2cccs2)cc1C	12µM*	-8%	2%	-12%	2%	6%
Cn1c(SCc2c(F)cccc2Cl)nnc1-c1cccs1	15µM*	2.2µM*	13µM*	20µM*	?	?
COC(=O)N[C@@H](CCc1ccccc1)/C(C(=O)OC)=C(\C)NCc1ccccc1	.	.	.	12%	.	.
COc1ccc(C2CC(C(F)(F)F)n3ncc(C(=O)Nc4cccc(O)c4)c3N2)cc1OC (stereo not given)	-5%	-13%	-8%	-3%	-5%	15µM*

Source: PubChem BioAssay (National Center for Advancing Translational Sciences (NCATS))
